Assay results reported in PubChem BioAssay (EPA / NIEHS).
Several values for one entry are separate records, joined by “and”; a condition that tells them apart may be missing. Equal entries are not always repeated. Records with an inconclusive call do not appear. Activity calls are given as the source filed them. The calls were made as follows: active = hit-call score of the fitted dose curve at least 0.9, where 1 is the maximum; inconclusive = response in the unintended direction; inactive = score below 0.9.

Assay: ATG_XTT_Cytotoxicity: Cytotoxicity Assessment in the Attagene TRANS-FACTORIAL HepG2 Assay (AID 2283584);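 as to AC50: XTT signal for cell number as viability in transfected HepG2 cells; cells exposed to compound for 24 h before reading; active means loss of viability signal versus DMSO baseline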
Procedure, shortened: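 Transfect HepG2 with GAL4-UAS reporter units, dose compound, incubate 24 h, then measure viable cell number by XTT. Fit concentration response against DMSO baseline.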

Row | Compound | outcome | AC50
1 | C/C=C(\C)C(=O)OCCc1ccccc1 | inactive | 
2 | C#CC(C)(O)CC(C)C (stereo not drawn) | inactive | 
3 | C=C(CC(=O)O)C(=O)O | inactive | 
4 | Brc1ccc(Br)c(Br)c1 | inactive | 
5 | Cc1cc(C)nc(NS(=O)(=O)c2ccc(N)cc2)n1 | inactive | 
6 | Cc1[nH]c(=O)c(C#N)cc1-c1ccncc1 | inactive | 
7 | IC(I)I | inactive | 
8 | COc1ccc(CCN2CCC(Nc3nc4ccccc4n3Cc3ccc(F)cc3)CC2)cc1 | inactive | 
9 | CC1C2CC(CC2C2CCCC(O)C2)C1(C)C (stereo not drawn) | inactive | 
10 | CCCCC(CC)COC(=O)c1ccc(O)cc1 (stereo not drawn) |  | 100 µM (active) and 121 µM (active)
11 | CC(C)=CCCC(C)CCOC=O (stereo not drawn) | inactive | 
12 | COC(=O)C=C(C)CCC=C(C)C | inactive | 
13 | CC1(C)C2=CCCC(C)(C)[C@]23CC[C@H]1C3 | inactive | 
14 | CCOC(=O)COC(=O)c1cc(Oc2ccc(C(F)(F)F)cc2Cl)ccc1[N+](=O)[O-] | inactive | 
15 | CCOC(=O)C1OC1c1ccccc1 (stereo not drawn) | inactive | 
16 | CCOC(=O)c1ccc(N)cc1 | inactive | 
17 | O=c1[nH]c(=O)c2cn[nH]c2[nH]1 | inactive | 
18 | CCCCCC(C=O)=Cc1ccccc1 | inactive | 
19 | CC(Oc1cc(Cl)ccc1Cl)C(=O)O (stereo not drawn) | inactive | 

Row | Compound | outcome | AC50
20 | O=C1c2ccccc2C(=O)c2c(O)ccc(O)c21 | inactive | 
21 | O=[N+]([O-])c1ccc(O)cc1C(F)(F)F | inactive | 
22 | COc1ccc(CCC(C)=O)cc1 | inactive | 
23 | CC(C)(C)CC(C)(C)c1ccc(OCCOCC[N+](C)(C)Cc2ccccc2)cc1 |  | 44.9 µM (active)
24 | CCCC1O[C@@H]2C[C@H]3[C@@H]4CCC5=CC(=O)C=C[C@]5(C)[C@H]4[C@@H](O)C[C@]3(C)[C@]2(C(=O)CO)O1 (stereo partly drawn) | inactive | 
25 | OCCOCCN1CCN(C2=Nc3ccccc3Sc3ccccc32)CC1 | inactive | 
26 | CCOc1ccc(NC(=O)CC(C)O)cc1 (stereo not drawn) | inactive | 
27 | CCCCCCCCc1ccc(S(=O)(=O)O)cc1 | inactive | 
28 | CCC1(c2ccccc2)C(=O)NCNC1=O | inactive | 
29 | CCCCCCCCCC(C)C=O (stereo not drawn) | inactive | 
30 | CC(=O)CC(=O)Nc1ccc(C)cc1C | inactive | 
31 | C=C(C#N)C(=O)OCC | inactive | 
32 | CC(=O)O[C@@H]1CC2CCC1(C)C2(C)C (stereo partly drawn) | inactive | 
33 | CCOC(=O)CCc1ccccc1 | inactive | 
34 | Nc1ccc2c(O)cc(S(=O)(=O)O)cc2c1 | inactive | 
35 | CCCOCCO | inactive | 
36 | CC(CN=Cc1ccccc1O)N=Cc1ccccc1O (stereo not drawn) | inactive | 
37 | OCCCCC(O)CO (stereo not drawn) | inactive | 
38 | C=C(C)C(=O)OCC(CC)(COC(=O)C(=C)C)COC(=O)C(=C)C | inactive | 
